Usually AC50 stands for the concentration at which the activity in the assay is half-maximal.

Drawing on PubChem BioAssay (EPA / NIEHS), this text covers outcome and AC50 for 38 compounds.

Molecules are shown by their SMILES. Several values for one entry are separate records, joined by “and”; a condition that tells them apart may be missing. Identical values can stand only once. More than one record can exist for a structure, and the calls need not agree. Activity calls are given as the source filed them. The calls were made as follows: active = hit-call score of the fitted dose curve at least 0.9, where 1 is the maximum; inactive = score below 0.9.

Read-out in this experiment: Monocyte Chemoattractant Protein-1 (MCP1), CCL2 (gene 6347)
The experiment can be described thus: BSK_LPS_MCP1: BioMAP Diversity Plus: LPS Assay for Monocyte Chemoattractant Protein-1 (MCP1) Biomarker Activity (AID 2283081).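 As to AC50: co-culture stimulated with LPS.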 As to conditions: primary human HUVEC with PBMC; actives raise or lower the signal. The procedure:
BSK_LPS is a cell-based, multiplexed-readout assay that uses umbilical vein endothelium and peripheral blood mononuclear cells, a human vascular primary cell co-culture, with measurements taken at 24 hours after chemical dosing in a 96-well plate.BSK_LPS_MCP1 is an assay component measured in the BSK_LPS assay. It measures MCP-1 antibody related to regulation of gene expression using ELISA technology.Data from the assay component BSK_LPS_MCP1 was analyzed into 1 assay endpoint. This assay endpoint, BSK_LPS_MCP1, was analyzed with bidirectional fitting relative to DMSO as the negative control and baseline of activity. Using a type of binding reporter, gain or loss-of-signal activity can be used to understand changes in the signaling as they relate to the gene CCL2. Furthermore, this assay endpoint can be referred to as a primary readout, because this assay has produced multiple assay endpoints where this one serves a signaling function. To generalize the intended target to other relatable targets, this assay endpoint is annotated to the cytokine intended target family, where the subfamily is chemotactic factor.
The levels of cell surface (or secreted, indicated by the prefix "s") biomarker endpoints were measured by ELISA. Overt cytotoxicity to cells in confluent adherent cultures (all systems other than the BT system) was assessed by measuring total protein levels using sulforhodamine B (SRB) staining in parallel cultures at the time of biomarker measurements, indicated as SRB endpoints. For proliferation assays for adherent cell types, individual cell types are cultured at sub-confluence and relative cell numbers quantified by SRB staining at time points optimized for each system (48 h: 3C and CASM3C systems; 72 h: BT and HDF3CGF systems; 96 h: SAg system). SRB was performed by staining cells with 0.1% SRB after fixation with 10% TCA and reading wells at 560 nm.Viability and proliferation of PBMC (T cells) was quantified by Alamar Blue reduction for the SAg and BT systems. For PBMC viability (referred to as PBMC Cytotoxicity within the assay endpoint names), cells were plated (75,000/well in a 96-well plate) and then chemical samples added for 1 h before addition of activators, SEB and TSST-1 (20 ng/mL final concentration each). Cells were incubated for 90 h. Then, Alamar Blue (20 uL/well) (Invitrogen, Cat DAL1100) was added for 6 h, and the plates were read with a fluorescence microplate reader at 546/580 nm (excitation/emission). For PBMC proliferation, cells were plated and activated as above but incubated for only 16 h prior to addition of Alamar Blue. Plates were read after 6 h.
For `CC(C)C(=O)OCC(C)(C)C(OC(=O)C(C)C)C(C)C` (stereo not given), the result was inactive. Turning to `O=C(N[C@H]1CN2CCC1CC2)c1cc2ccoc2cn1`, the outcome was inactive. For the compound `O=NN(c1ccccc1)c1ccccc1`, the result was inactive. Consider `CCSC(=O)N(CC)C1CCCCC1`, for which the result was inactive.

On to `c1cc2ccc3cccc4ccc(c1)c2c34`, for which the result was inactive. For `Cc1cc2c3c(c1)C(c1ccccc1)=N[C@@H](NC(=O)c1ccncc1)C(=O)N3CC2`, the outcome was inactive.

Regarding `O=S(=O)(O)C(F)(F)C(F)(F)C(F)(F)C(F)(F)C(F)(F)C(F)(F)F`, the result was inactive.

With `Nc1ccc(-c2ccc(N)cc2)cc1`, the outcome was inactive. For `CCCCCCCCCc1ccc(O)cc1`, the AC50 is 32.2 µM (active).

As for `N#Cc1ccc(N(CC(N)=O)CC(F)(F)F)cc1C(F)(F)F`, the result was inactive.

For `Oc1ccc(Cl)cc1Cl`, the outcome was inactive. Regarding `CC(c1ccc(O)cc1)(c1ccc(O)cc1)c1ccc(O)cc1`, the half-maximal activity concentration (AC50) was 20 µM (active). For `CN(C)c1nc(=O)n(C2CCCCC2)c(=O)n1C`, the result was inactive. As for `Cc1ccccc1O`, the outcome was inactive. Take `CCCCCCCCOC(=O)c1ccccc1C(=O)OCCCCCCCC`: the result was inactive. On to `CC(C)(c1ccccc1)c1ccc(O)cc1`, for which the concentration at half-maximal activity (AC50) was 35.2 µM (active). Turning to `CC#Cc1cc(C)nc(Nc2ccccc2)n1`, the outcome was inactive. Take `CN(C)CCO`: the outcome was inactive.

For `ClC1=C(Cl)[C@]2(Cl)[C@@H]3[C@@H](Cl)[C@H]4O[C@H]4[C@@H]3C1(Cl)C2(Cl)Cl`, the result was inactive.

On to `C=CC(N)=O`, for which the outcome was inactive. For `NS(=O)(=O)C(F)(F)C(F)(F)C(F)(F)C(F)(F)C(F)(F)C(F)(F)C(F)(F)C(F)(F)F`, the result was inactive; the AC50 is 55.7 µM (active) and 57.3 µM (active). Regarding `O=C(NC(=O)c1cc(F)c(F)cc1Cl)Nc1cc(F)ccc1N1CCC(C(=O)O)CC1`, the outcome was inactive.

In the case of `Cc1cccc([N+](=O)[O-])c1`, the outcome was inactive. `Cc1cccc(C)c1N`: the outcome was inactive. For the compound `CCCCCCCCCC[N+](C)(C)CCCCCCCCCC`, the AC50 is 4.16 µM (active). With `O=C(O)C(F)(F)C(F)(F)C(F)(F)C(F)(F)C(F)(F)C(F)(F)C(F)(F)C(F)(F)F`, the concentration at half-maximal activity (AC50) is 47.9 µM (active) and 58.4 µM (active); the outcome was inactive. Take `Cc1cc(-c2ccc(N)c(C)c2)ccc1N`: the outcome was inactive. In the case of `CCC(C)(c1ccc(O)cc1)c1ccc(O)cc1`, the outcome was inactive. For `O=C(NC(=O)c1c(F)cccc1F)Nc1cc(Cl)c(OC(F)(F)C(F)F)c(Cl)c1`, the result was inactive. Take `Clc1ccc(Cl)cc1`: the outcome was inactive.

With `Cc1ccccc1[N+](=O)[O-]`, the outcome was inactive. `C1CC2OC2CC1C1CO1` (stereo not given): the result was inactive. Regarding `CCOCCOC(C)=O`, the result was inactive. Regarding `C[C@]12CCC(=O)C=C1CC[C@@H]1[C@@H]2CC[C@]2(C)C(=O)CC[C@@H]12`, the result was inactive.

On to `ClC(Cl)=C(c1ccc(Cl)cc1)c1ccc(Cl)cc1`, for which the concentration at half-maximal activity (AC50) is 35.4 µM (active). Same read-out and setting: with `Clc1ccc(C(c2ccccc2Cl)C(Cl)(Cl)Cl)cc1` (stereo not given) the figure was 21.6 µM (active). As to `Cc1ccc(O)c(C)c1`, the result was inactive. With `ClC1=C(Cl)[C@]2(Cl)[C@@H]3[C@H]4C[C@H]([C@@H]5O[C@H]45)[C@@H]3[C@@]1(Cl)C2(Cl)Cl`, the result was inactive.
